Data on 10 molecules can be found in PubChem BioAssay (Tox21).

Inconclusive results are not listed. Calls of active or inactive are those of the source. Unless noted, calls come from the whole dose curve; as a rule, active = well fitted curve in the direction sought with a large enough effect in the repeat runs; inconclusive = weak or mixed curves; inactive = no such curve, though single readings can be large; an effect the other way counts as inactive or inconclusive.

For experiment [1], the target named is Aryl hydrocarbon receptor (Homo sapiens) (UniProt P35869). Kind of experiment: qHTS assay to identify small molecule that activate the aryl hydrocarbon receptor (AhR) signaling pathway (AID 743085).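 Note: HG2L7.5c1 human HepG2 liver cells with stably integrated DRE-driven firefly reporter; series mostly up to about 70 µM; nearly all actives have a fitted effect of over 15% in size.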 Put shortly: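 Luminescence (ONE-Glo) from a dioxin-responsive-element luciferase reporter in HG2L7.5c1 HepG2 cells after 24 hr compound exposure at 37C; viability measured by CellTiter-Fluor fluorescence beforehand.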
For orientation: Quantitative high-throughput screening tests each substance at several concentrations.

Experiment [2] in a line: qHTS assay to identify small molecule that activate the aryl hydrocarbon receptor (AhR) signaling pathway - cell viability counter screen (AID 743086). Note: nearly all actives have a fitted effect of over 45% in size. Note: potency is the fitted concentration of half-maximal effect. A digest of the protocol:
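Cytotoxicity counter screen: CellTiter-Fluor signal (30 min, 37 C) in 4000 HepG2 cells/well carrying the DRE-luciferase reporter, following 24 h compound exposure at 37 C.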

Experiment [3] deals with Peroxisome proliferator-activated receptor gamma (Homo sapiens) (UniProt P37231). Kind of experiment: qHTS assay to identify small molecule agonists of the peroxisome proliferator-activated receptor gamma (PPARg) signaling pathway (AID 743094; active = well fitted activation curve with a large enough effect in the signal ratio in the repeat runs, not every such curve was filed as active; the % refers to the signal ratio; note: potency is the fitted concentration of half-maximal effect). A digest of the protocol:
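Cells from the PPARg UAS-bla HEK293H line are plated and incubated 5 h at 37C. Compounds in DMSO are pinned in and left 17 h at 37C. LiveBLAzer B/G substrate is then added for 1 h at room temperature before fluorescence is measured.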

For experiment [4] the target is unchanged. The experiment can be described thus: qHTS assay to identify small molecule antagonists of the peroxisome proliferator-activated receptor gamma (PPARg) signaling pathway (AID 743191; calls by dose curve; note: series mostly up to about 63 µM; nearly all actives have a fitted effect of over 30% in size). A digest of the protocol:
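Beta-lactamase reporter under UAS control in HEK293H PPARg-bla cells; compound treatment 17 h at 37C. Read-out: fluorescence intensity after 1 h room-temperature incubation with LiveBLAzer B/G FRET substrate.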

Experiment [5] in a line: qHTS assay for small molecule agonists of the antioxidant response element (ARE) signaling pathway - cell viability counter screen (AID 743203; calls by dose curve; note: nearly all actives have a fitted effect of over 55% in size). Put shortly:
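Cytotoxicity was tested in parallel with the ARE reporter screen. ARE-bla HepG2 cells were exposed to compounds for 16 hrs, and viability was taken from CellTiter-Glo luminescence.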

Experiment [6] is described as follows: qHTS assay to identify small molecule antagonists of the peroxisome proliferator-activated receptor delta (PPARd) signaling pathway - cell viability counter screen (AID 743213). Note: nearly all actives have a fitted effect of over 50% in size. Put shortly:
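PPARd-bla HEK293H cells were treated with compounds plus agonist L165041 (300 nM final) for 17 h at 37 C. Viability was then read in the same wells by CellTiter-Glo luminescence after 30 min at room temperature.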

Experiment [7] can be described thus: qHTS assay to identify small molecule antagonists of the farnesoid-X-receptor (FXR) signaling pathway - cell viability counter screen (AID 743221; active = well fitted cell-killing curve with a large enough effect in the repeat runs, not every such curve was filed as active; note: nearly all actives have a fitted effect of over 50% in size). Put shortly: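 Cytotoxicity counter screen run in the FXR-bla reporter wells: HEK 293T cells exposed to compound with 50 uM (final) chenodeoxycholic acid for 16 h, 37 C, then viability measured by CellTiter-Glo luminescence after 30 min, room temperature.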

Experiment [8] addresses Vitamin D3 receptor (Homo sapiens) (UniProt P11473). Kind of experiment: qHTS assay to identify small molecule agonists of the vitamin D receptor (VDR) signaling pathway (AID 743222; calls by dose curve). A digest of the protocol:
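Cells carrying a VDR-driven beta-lactamase reporter are seeded at 2,000 per well and rested 4 h. Compounds in DMSO are added for 16 h at 37C, and FRET substrate fluorescence is measured after 2 h at room temperature.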

Experiment [9] is described as follows: qHTS assay to identify small molecule antagonists of the peroxisome proliferator-activated receptor gamma (PPARg) signaling pathway - cell viability counter screen (AID 743194). Note: nearly all actives have a fitted effect of over 55% in size. A digest of the protocol:
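Viability was measured as CellTiter-Glo luminescence in GeneBLAzer PPARg UAS-bla HEK293H cells. These cells had been exposed 17 h at 37 C to compounds together with rosiglitazone at 50 nM final, with the beta-lactamase readout taken in the same wells.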

The nature of experiment [10]: qHTS assay for small molecule activators of the heat shock response signaling pathway - cell viability counter screen (AID 743209). Note: nearly all actives have a fitted effect of over 50% in size. A digest of the protocol:
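Cytotoxicity counter screen run in parallel with the HSE beta-lactamase reporter, using the same wells. HeLa HSE-bla cells received compound for 5 h at 37 C; ATP-based CellTiter-Glo luminescence was measured after 30 min at room temperature.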

A short description of experiment [11]: qHTS assay to identify small molecule agonists of the peroxisome proliferator-activated receptor delta (PPARd) signaling pathway - cell viability counter screen (AID 743211). Note: nearly all actives have a fitted effect of over 55% in size. A digest of the protocol: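 Viability was measured as CellTiter-Glo luminescence (30 min, room temperature) in the same wells as the beta-lactamase readout. GeneBLAzer PPARd UAS-bla HEK293H cells received compound after 5 h plating and were incubated 17 h at 37 C.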

Experiment [12] concerns the target Peroxisome proliferator-activated receptor delta (Homo sapiens) (UniProt Q03181). The experiment can be described thus: qHTS assay to identify small molecule agonists of the peroxisome proliferator-activated receptor delta (PPARd) signaling pathway (AID 743212; calls by dose curve; note: potency is the fitted concentration of half-maximal effect). A digest of the protocol: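 Steps: seed PPARd-bla HEK293H cells; incubate 5 h, 37 C, 5% CO2; add compounds in DMSO; incubate, 37 C; add LiveBLAzer B/G FRET substrate; hold 2 h at room temperature; measure fluorescence.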

Experiment [13] has the same target. The experiment can be described thus: qHTS assay to identify small molecule antagonists of the peroxisome proliferator-activated receptor delta (PPARd) signaling pathway (AID 743215; active = well fitted inhibition curve with a large enough effect in the signal ratio in the repeat runs, not every such curve was filed as active; the % refers to the signal ratio;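 note: cells stimulated with agonist L165041 at 300 nM final during compound exposure; series mostly up to about 62 µM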). Put shortly: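 Cells: HEK293H with a UAS-driven beta-lactamase reporter responsive to PPARd. Compounds were co-added with L165041 (300 nM, final) and incubated 17 h at 37 C before a 2 h room-temperature FRET substrate step and fluorescence reading.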

A short description of experiment [14]: qHTS assay to identify small molecule agonists of the farnesoid-X-receptor (FXR) signaling pathway - cell viability counter screen (AID 743218). Note: nearly all actives have a fitted effect of over 45% in size. Put shortly:
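Cells were seeded, left 5 h at 37 C and 5% CO2, then dosed with compound in DMSO for 16 h. After the beta-lactamase FRET read, CellTiter-Glo was added and luminescence measured 30 min later.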

Experiment [15] has as its target Vitamin D3 receptor (Homo sapiens) (UniProt P11473). The experiment can be described thus: qHTS assay to identify small molecule antagonists of the vitamin D receptor (VDR) signaling pathway (AID 743223; active = well fitted inhibition curve with a large enough effect in the signal ratio in the repeat runs, not every such curve was filed as active; the % refers to the signal ratio). A digest of the protocol:
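Antagonist mode: compound added to VDR-bla cells alongside agonist 1alpha,25-dihydroxyvitamin D3 (3 nM final), incubation 16 h at 37C. Read-out is LiveBLAzer FRET fluorescence, 2 h at room temperature.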

Experiment [16] can be described thus: qHTS assay to identify small molecule agonists of the vitamin D receptor (VDR) signaling pathway - cell viability counter screen (AID 743224). Note: series mostly up to about 63 µM; nearly all actives have a fitted effect of over 50% in size. Put shortly:
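Cells: VDR-bla, 2,000/well, settled 4 h. Treatment: compounds in DMSO, 16 h, 37C/5% CO2. Readout: CellTiter-Glo luminescence after 30 min RT.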

A short description of experiment [17]: qHTS assay for small molecule agonists of the antioxidant response element (ARE) signaling pathway (AID 743202; active = well fitted activation curve with a large enough effect in the signal ratio in the repeat runs, not every such curve was filed as active; the % refers to the signal ratio). A digest of the protocol: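 Beta-lactamase reporter activity, read as fluorescence intensity, reflects ARE/Nrf2 pathway induction in HepG2 cells after 16 h compound exposure at 37 C; substrate loading was 2 h at room temperature.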
Experiment [18] is described as follows: qHTS assay for small molecule activators of the heat shock response signaling pathway (AID 743210; active = well fitted activation curve with a large enough effect in the signal ratio in the repeat runs, with a control signal flat, not every such curve was filed as active; the % refers to the signal ratio;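 note: HeLa cells with beta-lactamase reporter driven by heat shock elements; series mostly up to about 63 µM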). Put shortly:
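Fluorescence from a cleaved B/G FRET substrate (2.5 h, room temp) reports HSE-driven beta-lactamase in HeLa cells treated 5 h at 37 C with DMSO-dissolved compounds.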

Sequence of Vitamin D3 receptor (Homo sapiens) (P11473 whole entry, looked up): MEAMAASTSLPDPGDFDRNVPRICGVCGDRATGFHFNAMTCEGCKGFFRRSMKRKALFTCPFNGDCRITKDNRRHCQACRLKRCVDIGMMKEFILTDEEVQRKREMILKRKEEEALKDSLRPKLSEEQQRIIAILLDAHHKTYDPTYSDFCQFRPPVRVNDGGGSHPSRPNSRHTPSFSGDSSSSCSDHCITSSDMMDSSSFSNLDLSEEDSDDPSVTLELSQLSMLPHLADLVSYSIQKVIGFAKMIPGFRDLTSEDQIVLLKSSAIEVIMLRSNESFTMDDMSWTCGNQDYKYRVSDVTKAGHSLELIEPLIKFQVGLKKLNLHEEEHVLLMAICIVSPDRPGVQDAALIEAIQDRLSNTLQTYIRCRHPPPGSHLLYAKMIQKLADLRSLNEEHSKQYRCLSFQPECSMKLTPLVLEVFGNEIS
Sequence of Aryl hydrocarbon receptor (Homo sapiens) (P35869 whole entry, looked up): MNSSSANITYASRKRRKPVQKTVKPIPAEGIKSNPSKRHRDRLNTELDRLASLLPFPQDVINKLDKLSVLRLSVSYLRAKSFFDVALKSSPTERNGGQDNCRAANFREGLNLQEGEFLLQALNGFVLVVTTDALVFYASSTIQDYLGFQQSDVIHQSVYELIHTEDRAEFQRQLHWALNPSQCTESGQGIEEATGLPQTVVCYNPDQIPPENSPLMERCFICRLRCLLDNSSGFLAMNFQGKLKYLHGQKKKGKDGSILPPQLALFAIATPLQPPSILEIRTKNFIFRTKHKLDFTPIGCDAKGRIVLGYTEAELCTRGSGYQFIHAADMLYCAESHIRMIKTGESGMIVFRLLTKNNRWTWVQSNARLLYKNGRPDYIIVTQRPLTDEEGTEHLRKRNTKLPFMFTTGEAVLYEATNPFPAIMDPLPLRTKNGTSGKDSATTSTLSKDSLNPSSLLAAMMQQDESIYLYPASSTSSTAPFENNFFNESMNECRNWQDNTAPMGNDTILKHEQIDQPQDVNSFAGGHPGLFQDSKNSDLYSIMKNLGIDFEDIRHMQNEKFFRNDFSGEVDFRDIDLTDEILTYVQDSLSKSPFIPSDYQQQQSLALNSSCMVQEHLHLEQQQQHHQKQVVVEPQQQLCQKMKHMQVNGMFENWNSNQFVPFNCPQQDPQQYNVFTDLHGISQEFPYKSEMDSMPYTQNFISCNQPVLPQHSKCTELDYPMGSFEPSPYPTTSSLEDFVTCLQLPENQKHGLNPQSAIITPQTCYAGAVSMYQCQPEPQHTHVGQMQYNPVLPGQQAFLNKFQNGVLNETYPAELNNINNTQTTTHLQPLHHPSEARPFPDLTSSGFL
Sequence of Peroxisome proliferator-activated receptor gamma (Homo sapiens) (P37231 whole entry, looked up): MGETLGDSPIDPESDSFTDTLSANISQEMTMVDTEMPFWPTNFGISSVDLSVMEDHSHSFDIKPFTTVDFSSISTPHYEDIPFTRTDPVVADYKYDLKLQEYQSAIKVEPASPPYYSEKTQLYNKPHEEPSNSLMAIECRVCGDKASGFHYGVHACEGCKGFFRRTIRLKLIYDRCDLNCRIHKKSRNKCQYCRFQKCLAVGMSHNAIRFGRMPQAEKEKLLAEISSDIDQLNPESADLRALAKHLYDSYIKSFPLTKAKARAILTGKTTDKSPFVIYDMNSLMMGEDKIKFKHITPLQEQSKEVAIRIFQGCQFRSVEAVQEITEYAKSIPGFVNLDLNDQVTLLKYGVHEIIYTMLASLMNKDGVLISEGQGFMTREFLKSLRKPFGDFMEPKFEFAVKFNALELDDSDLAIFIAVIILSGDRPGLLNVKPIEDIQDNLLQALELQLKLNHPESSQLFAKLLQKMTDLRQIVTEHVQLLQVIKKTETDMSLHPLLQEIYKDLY
Sequence of Peroxisome proliferator-activated receptor delta (Homo sapiens) (Q03181 whole entry, looked up): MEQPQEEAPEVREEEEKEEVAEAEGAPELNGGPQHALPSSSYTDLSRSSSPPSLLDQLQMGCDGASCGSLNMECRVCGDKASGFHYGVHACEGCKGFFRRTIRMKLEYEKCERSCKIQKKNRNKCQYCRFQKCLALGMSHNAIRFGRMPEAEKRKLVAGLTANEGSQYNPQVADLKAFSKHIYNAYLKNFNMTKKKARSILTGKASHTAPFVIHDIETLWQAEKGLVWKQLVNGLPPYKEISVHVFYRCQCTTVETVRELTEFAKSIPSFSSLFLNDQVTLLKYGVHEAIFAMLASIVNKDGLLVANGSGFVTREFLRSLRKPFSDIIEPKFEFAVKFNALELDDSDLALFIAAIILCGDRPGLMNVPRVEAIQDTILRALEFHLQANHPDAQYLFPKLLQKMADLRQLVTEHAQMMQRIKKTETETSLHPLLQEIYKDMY

For the molecule `C=C(C)[C@@H]1CCC2=CCC[C@@H](C)[C@]2(C)C1`, the Potency entry in [1], in [2], in experiment [3], in experiment [4], in experiment [5] and in [6] was “inactive” throughout. Further, the Potency result in experiment [7] and in experiment [8] was “inactive” each time.
Regarding `O=Cc1c2ccccc2c(Cl)c2ccccc12`, the Potency entry in experiment [1], in experiment [2], in experiment [9], in [5], in experiment [10] and in experiment [11] was “inactive” throughout. Moreover, the Potency entry in experiment [6], in experiment [13], in experiment [14], in [7], in [8] and in [15] was “inactive” throughout. In addition, the Potency entry in [16] is “inactive”. In addition, the Potency in experiment [3] was 9.53 µM (active); in [12], 10.7 µM (active).
Take `C=CC(=O)[O-].C=CC(=O)[O-].[Zn+2]`: the Potency entry in experiment [1], in experiment [2], in [3], in experiment [9], in experiment [5] and in experiment [10] was “inactive” throughout. The Potency entry in experiment [11], in experiment [12], in experiment [6], in [13], in [14] and in experiment [7] was “inactive” in each case. The Potency entry in experiment [8], in experiment [15] and in [16] was “inactive” each time.
For `CC(C)(c1ccccc1)c1ccccc1`, the Potency result in experiment [1], in experiment [2], in experiment [3], in experiment [9], in experiment [17] and in experiment [5] was “inactive” throughout. In addition, the Potency entry in experiment [10], in [18], in experiment [11], in experiment [6], in [14] and in experiment [7] was “inactive” each time. The Potency entry in experiment [8], in [15] and in [16] was “inactive” each time.
With `Cc1ccco1`, the Potency result in experiment [1], in experiment [2], in [3], in [4], in [9] and in experiment [5] was “inactive” throughout. Besides, the Potency entry in experiment [10], in experiment [11], in [6], in experiment [14], in experiment [7] and in [8] was “inactive” each time. Besides, the Potency entry in experiment [15] and in [16] was “inactive” in each case.
With `O=C1NC(=O)c2cc([N+](=O)[O-])ccc21`, the Potency entry in [1], in experiment [2], in [3], in [9], in [5] and in experiment [18] was “inactive” throughout. The Potency entry in experiment [11], in [12], in experiment [6], in [13], in experiment [14] and in experiment [7] was “inactive” each time.
In the case of `O=C(O)C[C@H](NC(=O)OCc1ccccc1)C(=O)O`, the Potency entry in experiment [1], in experiment [2], in experiment [3], in experiment [4], in experiment [9] and in experiment [18] was “inactive” in each case. Moreover, the Potency entry in experiment [11], in experiment [12], in experiment [6], in [13], in experiment [14] and in experiment [7] was “inactive” throughout. The Potency result in experiment [8], in [15] and in [16] was “inactive” each time.
On to `CC1=Nc2ccc3ccccc3c2C1(C)C`, for which the Potency result in [1], in experiment [3], in [4], in experiment [9], in experiment [5] and in experiment [10] was “inactive” in each case. The Potency entry in [11], in experiment [14] and in experiment [16] was “inactive” throughout. Further, the Potency in experiment [2] was 54.5 µM (active).
For the molecule `O=C(O)CCC(=O)C(=O)O`, the Potency entry in [1], in experiment [2], in [3], in experiment [9], in [17] and in experiment [5] was “inactive” throughout. Besides, the Potency result in experiment [10], in experiment [11], in experiment [6], in experiment [14], in [7] and in experiment [8] was “inactive” each time. Also, the Potency result in experiment [15] and in experiment [16] was “inactive” throughout.
Consider `O=C(/C=C/c1ccc(O)c(O)c1)O[C@@H]1C[C@@](OC(=O)/C=C/c2ccc(O)c(O)c2)(C(=O)O)C[C@@H](O)[C@@H]1O`, for which the Potency result in experiment [1], in [2], in [3], in experiment [4], in [9] and in experiment [10] was “inactive” in each case. Also, the Potency result in experiment [11], in [6], in experiment [13], in [14], in experiment [7] and in experiment [8] was “inactive” in each case. Further, the Potency entry in experiment [15] and in experiment [16] was “inactive” in each case.
